A short description of this experiment: Biochemical counterscreen for C difficile toxins, absence of UDPG, inhibitor dose response (AID 720650). In general terms: The purpose of a counterscreen is to sort out artefacts and off-target activity.

Values without a mark were called inactive. Active and inactive are the calls of the source. The rule behind the calls is not given here.

The source of these data is PubChem BioAssay AID720650 (Broad Institute, 2013).

As usually defined, the AC50 is the concentration giving half of the maximal activity seen.

In the case of `Cc1ccc(CNC(=O)Nc2cccc(C)c2)cc1`, the AC50 entry is “inactive”.

With `O=C(COc1ncnc2ccccc12)NCCc1ccc(F)cc1`, the AC50 entry is “inactive”.

On to `CCC(=O)N1CC[C@@H]2[C@@H](CO)N(C)c3ccc(-c4ccccc4)cc3[C@@H]21`, for which the AC50 was 6.31 µM (active). The value for `CNC(=O)N(O)C1N(/N=C/c2cccs2)C(=S)SC1(C)C` (configuration not stated) was > 39 µM.

As to `Cc1ccccc1S(=O)(=O)N1CCCc2nc(C)c(C)cc21`, the AC50 was > 39 µM. The value for `COc1cc(/C=N/NC(=O)CCN2CCCCC2)ccc1O` was “inactive”; that for `COc1ccc(C(=O)N2CCOCC2)cc1S(=O)(=O)N1CCCc2ccccc21` was “inactive”. To `CC(=O)C1=CCC(c2ccccc2)N(S(=O)(=O)c2ccc(C)cc2)C1` (configuration not stated) belongs “inactive”; to `CSc1nc(Cl)cc(Nc2ccc(O)cc2)n1`, “inactive”. On to `Cn1c(-c2ccc(F)c(F)c2)cc2onc(-c3ccccc3)c2c1=O`, for which the AC50 entry was “inactive”. To `O=C(NC(=S)NNS(=O)(=O)c1ccccc1)c1cccnc1` belongs “inactive”. To `CO[C@@H]1CN(C)C(=O)c2cc(NC(=O)NC(C)C)ccc2OC[C@@H](C)N(S(C)(=O)=O)C[C@H]1C` belongs “inactive”. The value for `CCN(CCN(C)C)C(=O)C1CCN(S(=O)(=O)c2c(C)noc2/C=C/c2ccccc2F)CC1` was “inactive”. Regarding `CC(=O)Nc1ccc(Oc2nc(-c3ccccn3)nc3ccccc23)cc1`, the AC50 is 11 µM (active). The value for `COc1cc(/C=N/NC(=O)C2COc3ccccc3O2)ccc1O` (configuration not stated) was “inactive”; that for `CC(=O)Oc1ccc2nc(/C=C/c3ccccc3)oc(=O)c2c1` was “inactive”.

Consider `COc1ccc(S(=O)(=O)N2CCOCC2)cc1NC(=O)COC(=O)c1[nH]c(C)c(C(C)=O)c1C`, for which the AC50 was > 39 µM.
